In PubChem BioAssay (NCI):
The panel holds about 83,000 compounds, 20% with a hit somewhere; the sample as a whole holds those more often.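 48-hour exposure, single concentration, 96-well plates; percent growth endpoint where 0 means no net growth. Active: below 10.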 The source made the active and inactive calls.

Experiments:
Experiment in all cases: NCI-60 one-dose screen, 48 h (100 = growth as untreated, 0 = no growth, -100 = all killed)
Conditions in all cases: 10 µM unless noted
[1] = tested on: HCT-15 colon
[2] = tested on: HT29 colon
[3] = tested on: SNB-75 CNS
[4] = tested on: SNB-19 CNS
[5] = tested on: U251 CNS
[6] = tested on: PC-3 prostate
[7] = tested on: SK-MEL-5 melanoma
[8] = tested on: UACC-62 melanoma
[9] = tested on: LOX IMVI melanoma
[10] = tested on: SK-MEL-28 melanoma

Measured: growth

CCOC(=O)c1c(C)nc2ccccc2c1/C=C/c1ccccc1
inactive: [1] 64.3% | [2] 82.6% | [3] 80.1% | [4] 77.3% | [5] 79.7% | [6] 69.9% | [8] 52.2% | [9] 71.8% | [10] 102%
active: [7] -0.202%

CN(C)c1ccc(-c2ccc3c(c2)c(-c2ccccc2)nc(=O)n3C)cn1
inactive: [1] 30.4% | [2] 11.7% | [3] 27.8% | [4] 34.3% | [5] 30.4% | [7] 22% | [8] 25.2% | [9] 34.3% | [10] 55.2%
active: [6] -42.8%

CC1=CCC(OC(=O)C(C)(C)CC(O)(C(C)O)C(O)C2(C)C=CC(Cc3ccc(C(C)C)cc3)(C(C)C)CC2)(C(C)C)CC1 (stereo not given)
active: [9] -50.6%
inactive: [1] 101% | [2] 103% | [3] 72.5% | [4] 98.2% | [5] 96.7% | [6] 96.8% | [7] 99.6% | [8] 86.3% | [10] 100%

CCCC(CC)(C(=O)Nc1ccc2nc(C)cc(N)c2c1)C(=O)Nc1ccc2nc(C)cc(N)c2c1
inactive: [1] 110% | [2] 99.1% | [3] 100% | [4] 103% | [5] 107% | [6] 95.8% | [7] 99.5% | [8] 102% | [9] 100% | [10] 110%

COC(=O)N1CC(Oc2ccccn2)C2CC1c1ccccc1O2 (stereo not given)
inactive: [1] 98.8% | [2] 103% | [3] 98.7% | [4] 94.5% | [5] 104% | [6] 94.4% | [7] 99.4% | [8] 89.5% | [9] 96.8% | [10] 94.8%

C/C(Cc1ccc(Cl)cc1)=C(\c1ccc(OCCCN(C)C)cc1)c1ccc(OC(=O)Cc2ccccc2)cc1
inactive: [1] 103% | [2] 78.8% | [3] 92.8% | [4] 105% | [5] 112% | [6] 96.5% | [7] 102% | [8] 105% | [9] 99.2% | [10] 103%

C=C1C(=O)O[C@H]2[C@H]1CC/C(COC(=O)/C=C/C(=O)OC/C1=C/CC[C@@]3(C)O[C@H]3[C@H]3OC(=O)C(=C)[C@@H]3CC1)=C\CC[C@@]1(C)O[C@@H]21
active: [2] 8.88% | [9] 3.81%
inactive: [1] 13.1% | [3] 95.2% | [4] 90.5% | [5] 76% | [6] 61.1% | [7] 83.1% | [8] 55.1% | [10] 51.8%

COc1ccc2cc(-c3ccnc4c(N=Nc5ccc(Cl)cc5)c(N)nn34)ccc2c1
inactive: [1] 112% | [2] 103% | [3] 79.4% | [4] 92.4% | [5] 93.4% | [6] 89% | [7] 97.5% | [8] 91.8% | [9] 102% | [10] 99.2%

COc1cc(C(=O)c2c(-c3ccccc3)oc3c(OC)cccc23)cc(OC)c1OC
active: [1] 5.88% | [2] 8.2% | [3] 7.41% | [7] -42.3%
inactive: [4] 25% | [5] 14.2% | [6] 17.2% | [8] 30.2% | [9] 12.2% | [10] 59.9%

C#CCO[C@H]1CC(CC#C)(CC#C)C(=O)[C@@H]2[C@H]1[C@H]1C[C@@H]3[C@@]4(C)CCC[C@@](C)(C(=O)OC)[C@@H]4CC[C@@]23C=C1C(C)C
inactive: [1] 98.2% | [2] 55.7% | [3] 93.9% | [4] 93.4% | [5] 96.3% | [6] 58.8% | [7] 101% | [8] 78.6% | [10] 99.1%
active: [9] -86.6%

O=C(Nc1ccccc1[N+](=O)[O-])c1ccc(Cl)c(Cl)c1
inactive: [1] 91% | [2] 98.7% | [3] 69.6% | [4] 101% | [5] 86.1% | [6] 80.3% | [7] 84.2% | [8] 87.2% | [9] 85.9% | [10] 105%

O=C(NC(Cc1nnc2n(Cc3ccccc3)c(=O)c3c4c(sc3n12)CCCC4)c1ccccc1)c1ccccc1 (stereo not given)
inactive: [1] 138% | [2] 106% | [3] 81.3% | [4] 99.1% | [5] 111% | [6] 96.7% | [7] 96.1% | [8] 85.9% | [9] 109% | [10] 110%

Cc1ccc2nc(-c3ccc(C(=O)NNC(=S)Nc4ccccc4)cc3)[nH]c2c1
inactive: [1] 87.1% | [2] 92.5% | [3] 99.9% | [4] 97.8% | [5] 103% | [6] 85% | [7] 94.2% | [8] 98.9% | [9] 87.1% | [10] 95.3%

O=C(O)/C=C/C(=O)Nc1cccc(Cn2nnc3cc(Cl)c(Cl)cc32)c1
inactive: [1] 95.3% | [2] 110% | [3] 86.4% | [4] 100% | [5] 103% | [6] 102% | [7] 99.1% | [8] 97.6% | [9] 97.3% | [10] 106%

C=C1C(=O)O[C@H]2[C@H]1CC/C(COC(=O)NCc1ccc(Cn3c(=O)sn(-c4ccc(C#N)cc4)c3=O)cc1)=C\CC[C@@]1(C)O[C@@H]21
inactive: [1] 87.8% | [2] 48.2% | [3] 80.3% | [4] 88.5% | [5] 81.2% | [6] 71.6% | [7] 89.5% | [8] 69.3% | [9] 65.9% | [10] 87.2%

O=c1cc(-c2ccccc2)[nH]c2ncc(-c3ccc(F)cc3)n12
inactive: [1] 37.7% | [2] 40.6% | [3] 68.3% | [4] 68.3% | [5] 56% | [6] 56.7% | [7] 54.9% | [8] 36.6% | [9] 65.9% | [10] 73.4%

FC(F)(F)c1ccc(Cn2cc(CSc3nc4ccccc4s3)nn2)cc1
inactive: [1] 101% | [2] 94.4% | [3] 94% | [4] 101% | [5] 96.3% | [6] 95.7% | [7] 105% | [8] 87.3% | [9] 110% | [10] 105%

CNC1=CC(=O)c2c(C(=O)OC)c(C)[n+]([O-])c(C)c2C1=O
inactive: [1] 49.1% | [2] 16.5% | [3] 147% | [4] 81.5% | [5] 64% | [6] 61.9% | [8] 27.3% | [9] 34.4% | [10] 96.3%
active: [7] -47.9%

O=S(=O)(NCCNc1nccc(-c2c(-c3cccc(O)c3)nc3occn23)n1)c1ccc(Br)cc1
inactive: [1] 67.3% | [2] 19.1% | [3] 56.5% | [4] 65.8% | [5] 41% | [6] 29.9% | [9] 25.2% | [10] 26.1%
active: [7] 4.04% | [8] 5.9%

CCN1C(=O)N(CC)C2C1NC(=S)N2/N=C/c1ccc(C(F)(F)F)cc1 (stereo not given)
inactive: [1] 39.4% | [2] 43.6% | [3] 48.5% | [4] 73.6% | [5] 70.5% | [6] 59.7% | [7] 52% | [8] 47.4% | [9] 73.2% | [10] 76.3%

C=C1C(=O)O[C@H]2[C@H]1CC/C(CNC(=O)c1c[nH]c3ccc(F)cc13)=C\CC[C@@]1(C)O[C@@H]21
inactive: [3] 45% | [4] 61.3% | [5] 31.7% | [6] 31.8% | [7] 61.4%
active: [1] -69.6% | [2] -59.5% | [8] -37.3% | [9] -88.4% | [10] -24.3%

COC(=O)CC[C@@H]1O[C@@H](c2ccc(F)cc2)[C@@H](O)[C@H]1O
inactive: [1] 105% | [2] 108% | [3] 90.1% | [4] 108% | [5] 109% | [6] 96.8% | [7] 95.7% | [8] 106% | [9] 99.8% | [10] 102%

CCc1ccc(CCC(=O)Nc2ncc(Cc3cc(Cl)ccc3Cl)s2)o1
inactive: [1] 13% | [4] 21% | [5] 21.7% | [6] 23.8% | [7] 25.2% | [8] 18.7% | [9] 30.2% | [10] 55.9%
active: [2] 2.01% | [3] -12.1%

NNCCc1ccc(NC(=O)CCCc2ccc(C(=O)Nc3ccccc3N)cc2)cc1
inactive: [1] 96.8% | [2] 51.1% | [3] 68.2% | [4] 85.5% | [5] 54.1% | [6] 55.1% | [7] 57.1% | [8] 49.2% | [9] 63.7% | [10] 75.6%

O=C(Cc1cccc(OC(F)(F)F)c1)Nc1ccc(CCCCc2nnc(NC(=O)Cc3ccccn3)s2)nn1
inactive: [1] 89.6% | [2] 76.6% | [3] 78.6% | [4] 84.9% | [5] 82.3% | [6] 17.5% | [7] 62.2% | [8] 63.5% | [9] 82.8% | [10] 93.8%

COc1ccc(/C=C/C(=O)c2cc3c(N)c(C(=O)Nc4cccc(Cl)c4C)sc3nc2C)cc1
inactive: [3] 21.3% | [6] 22.7% | [8] 26.9% | [10] 43.7%
active: [1] 5.62% | [2] -2.08% | [4] 5.32% | [5] -20% | [7] -28.9% | [9] -44.6%
